According to the supplement of paper PMC6853941:
A number with no mark means an inactive call.

tested on: MCF10A; experiment: perturbation Mahalanobis distance of morphological profile vs DMSO controls (Mahalanobis distance (SD units)); higher = stronger morphological change, active = 7 or more; conditions: screen batch: Batch1_Mahalanobis_Distance; 72 h
Experimental: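 MCF10A cells were seeded onto drugs dispensed acoustically into 384-well plates, using one dose per drug chosen from its human peak plasma concentration, and incubated for 72 h at 37 °C. Cells were stained for DNA, tubulin and mitochondria and imaged; 78 CellProfiler features were extracted, plate-normalised and compared with DMSO wells.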

SMILES | perturbation Mahalanobis distance
COc1cc(Cc2cnc(N)nc2N)cc(OC)c1OC [Trimethoprim] (43.1 µM) | 4.35
NNc1nncc2ccccc12 [Hydralazine] (15.6 µM) | 4.07
CC(C)(Sc1cc(C(C)(C)C)c(O)c(C(C)(C)C)c1)Sc1cc(C(C)(C)C)c(O)c(C(C)(C)C)c1 [Probucol] (12.58 µM) | 2.88
CCC(c1ccccc1)c1c(O)oc2ccccc2c1=O (stereo unspecified) [Phenprocoumon] (64.2 µM) | 2.32
CCN(CC)Cc1cc(Nc2ccnc3cc(Cl)ccc23)ccc1O [Amodiaquine] (0.7 µM) | 2.08
O=C(CCCCCCC(=O)Nc1ccccc1)NO [Vorinostat] (9.8 µM) | 11 (active)
CCCSc1ccc2nc(NC(=O)OC)[nH]c2c1 [Albendazole] (28.3 µM) | 13.8 (active)
CCOC(=O)C(C)(C)Oc1ccc(Cl)cc1 [Clofibrate] (325.5 µM) | 6.08
CN(C)C(=O)C(CCN1CCC(O)(c2ccc(Cl)cc2)CC1)(c1ccccc1)c1ccccc1 [Loperamide] (32 µM) | 3.13
c1ccc(CC2=NCCN2)cc1 [Tolazoline] (25 µM) | 2.21
C[C@H](N[C@@H](CCc1ccccc1)C(=O)O)C(=O)N1CCC[C@H]1C(=O)O [Enalaprilat] (0.67 µM) | 3.78
CN1C(=O)CC(c2ccccc2)C1=O (stereo unspecified) [Phensuximide] (52.9 µM) | 3.2
Cc1ncc([N+](=O)[O-])n1CCO [Metronidazole] (58.4 µM) | 3.04
CNS(=O)(=O)Cc1ccc2[nH]cc(CCN(C)C)c2c1 [Sumatriptan] (1 µM) | 1.95
NC(=O)c1ncn([C@@H]2O[C@H](CO)[C@@H](O)[C@H]2O)n1 [Ribavirin] (75.3 µM) | 5.79
CCOC(=O)C1=C[C@@H](OC(CC)CC)[C@H](NC(C)=O)[C@@H](N)C1 [Oseltamivir] (1 µM) | 2.31
Nc1nc(=O)c2ncn(COC(CO)CO)c2[nH]1 [Ganciclovir] (98 µM) | 3.22
c1cnc2cc3c(cc2n1)C1CNCC3C1 [Varenicline] (0.24 µM) | 2.52
NNC(=O)c1ccncc1 [Isoniazid] (73.5 µM) | 6.37
CC1(C)C[C@@H]1C(=O)N/C(=C\CCCCSC[C@H](N)C(=O)O)C(=O)O [Cilastatin] (153.4 µM) | 3.43

same assay, conditions: screen batch: Batch2_Mahalanobis_Distance; 72 h

SMILES | perturbation Mahalanobis distance
COc1cc(Cc2cnc(N)nc2N)cc(OC)c1OC [Trimethoprim] (43.1 µM) | 3.85
NNc1nncc2ccccc12 [Hydralazine] (15.6 µM) | 3.91
CC(C)(Sc1cc(C(C)(C)C)c(O)c(C(C)(C)C)c1)Sc1cc(C(C)(C)C)c(O)c(C(C)(C)C)c1 [Probucol] (12.58 µM) | 3.01
CCC(c1ccccc1)c1c(O)oc2ccccc2c1=O (stereo unspecified) [Phenprocoumon] (64.2 µM) | 3.97
CCN(CC)Cc1cc(Nc2ccnc3cc(Cl)ccc23)ccc1O [Amodiaquine] (0.7 µM) | 2.97
O=C(CCCCCCC(=O)Nc1ccccc1)NO [Vorinostat] (9.8 µM) | 18.4 (active)
CCCSc1ccc2nc(NC(=O)OC)[nH]c2c1 [Albendazole] (28.3 µM) | 15.4 (active)
CCOC(=O)C(C)(C)Oc1ccc(Cl)cc1 [Clofibrate] (325.5 µM) | 2.81
CN(C)C(=O)C(CCN1CCC(O)(c2ccc(Cl)cc2)CC1)(c1ccccc1)c1ccccc1 [Loperamide] (32 µM) | 2.31
c1ccc(CC2=NCCN2)cc1 [Tolazoline] (25 µM) | 2.33
N#C[C@@H]1C[C@@H]2C[C@@H]2N1C(=O)[C@@H](N)C12CC3CC(CC(O)(C3)C1)C2 [Saxagliptin] (0.38 µM) | 3.33
C[C@H](N[C@@H](CCc1ccccc1)C(=O)O)C(=O)N1CCC[C@H]1C(=O)O [Enalaprilat] (0.67 µM) | 2.89
CN1C(=O)CC(c2ccccc2)C1=O (stereo unspecified) [Phensuximide] (52.9 µM) | 2.78
Cc1ncc([N+](=O)[O-])n1CCO [Metronidazole] (58.4 µM) | 2.36
CNS(=O)(=O)Cc1ccc2[nH]cc(CCN(C)C)c2c1 [Sumatriptan] (1 µM) | 3.35
NC(=O)c1ncn([C@@H]2O[C@H](CO)[C@@H](O)[C@H]2O)n1 [Ribavirin] (75.3 µM) | 11.4 (active)
CCOC(=O)C1=C[C@@H](OC(CC)CC)[C@H](NC(C)=O)[C@@H](N)C1 [Oseltamivir] (1 µM) | 1.77
Nc1nc(=O)c2ncn(COC(CO)CO)c2[nH]1 [Ganciclovir] (98 µM) | 3.75
c1cnc2cc3c(cc2n1)C1CNCC3C1 [Varenicline] (0.24 µM) | 2.29
NNC(=O)c1ccncc1 [Isoniazid] (73.5 µM) | 2.59
CC1(C)C[C@@H]1C(=O)N/C(=C\CCCCSC[C@H](N)C(=O)O)C(=O)O [Cilastatin] (153.4 µM) | 3.46
